Measured values published in PubChem BioAssay AID485294 (National Center for Advancing Translational Sciences (NCATS), 2010).
The whole screen tested about 370,000 compounds, of which about 150 (0.041%) were called active. Inconclusive results (about 14%) are left out. The sample holds actives, similar compounds and a random draw of the others, so the mix is not that of the screen. Unmarked numbers belong to inactive results. The call rests on the fitted dose curve; in most records, active means well fitted inhibition curve with a large enough effect; inconclusive means small, poorly fitted or top-dose-only effect; inactive means flat fitted curve, though single readings scatter.
Further: nearly all actives have a fitted effect of over 25% in size.
Potency means the concentration at half of the fitted maximal effect.
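Wherever activity change, negative = inhibition is given: 0% = no-compound wells and -100% = no-enzyme wells.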

The compounds below were run against Beta-lactamase (Escherichia coli (strain K12)) (UniProt P00811) (assay: qHTS Inhibitors of AmpC Beta-Lactamase (assay with detergent)). Conditions: AmpC hydrolysis of nitrocefin, absorbance 480 nm, 0.01% Triton; series mostly up to 114 µM; activity change, negative = inhibition: at the top concentration.
Chain of Beta-lactamase (Escherichia coli (strain K12)) (P00811 whole entry, looked up): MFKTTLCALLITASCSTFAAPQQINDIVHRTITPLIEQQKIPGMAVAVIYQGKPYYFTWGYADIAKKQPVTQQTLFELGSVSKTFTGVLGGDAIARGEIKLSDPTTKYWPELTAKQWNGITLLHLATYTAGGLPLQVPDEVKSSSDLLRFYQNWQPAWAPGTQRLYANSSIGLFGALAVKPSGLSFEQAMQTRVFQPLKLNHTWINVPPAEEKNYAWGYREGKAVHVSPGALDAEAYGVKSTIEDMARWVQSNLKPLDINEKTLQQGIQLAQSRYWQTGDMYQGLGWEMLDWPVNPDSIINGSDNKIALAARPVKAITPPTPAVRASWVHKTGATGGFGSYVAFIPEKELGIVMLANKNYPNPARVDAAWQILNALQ
Description: NIH Molecular Libraries Probe Production Network [MLPCN] NIH Chemical Genomics Center [NCGC] Assay Provider: Professor Brian Shoichet, UCSF Assay Overview: This aggregation profiling approach exploits the sensitivity of aggregate formation to detergent. Inhibition of b-lactamase is measured in the presence and absence of 0.01% Triton X-100. This particular assay had the prescence of 0.01% Triton X-100. See Pubchem assay "Promiscuous and Specific Inhibitors of AmpC Beta-Lactamase (assay without detergent)" for related screen. Compounds that inhibit only in the absence of detergent are considered likely promiscuous aggregators. A screen of 1,030 compounds was performed in Brian Shoichet's lab in 96-well format. AmpC activity was measured by following the absorbance at 480 nm. Nitrocefin is a chromogenic substrate: while nitrocefin is yellow (lmax 390 nm), the product of its hydrolysis is red (lmax 486 nm, 17,000 M-1). AmpC beta lactamase was provided by Shoichet Lab, UCSF.
Buffer: 20 mM phosphate buffer, pH 7.0 Triton X-100: No Detergent screen: 0.0001%, Detergent screen: 0.01%. Reagents/Controls: Buffer in columns 3 and 4 as negative control (no enzyme). 5.3 nM AmpC in columns 1, 2, 5-48. Titration of UCSF compound 9 control (from 10 mM, then 1:2) pin-transferred to column 2. Column 1 is neutral (100% activity). Assay Steps: Six uL of reagents were dispensed to 1536-well Greiner black clear bottom plates. Compounds and controls (23 nL) were transferred via Kalypsys PinTool. The plates were incubated for 15 min at room temperature, and then 2 uL of 800 uM solution of nitrocefin was added to start the reaction. The plates were immediately transferred to and read every 20 seconds for 4 min on ViewLux (Perkin-Elmer) High-throughput CCD imager using 480 nm absorbance protocol. During dispense, reagent bottles were kept submerged into 4 deg C water bath. Keywords: NIH Roadmap, MLSCN, MLI, MLSMR, qHTS, NCGC, AmpC Beta-Lactamase, Aggregation
In the case of Cc1ccccc1C(=O)OC1OC(=O)C(Cl)=C1Nc1ccccc1 (stereo not given), the Potency is reported as 14.1 µM (active). O=S(=O)(NCC(c1ccccc1)N1CCc2ccccc21)c1ccccc1 (stereo not given) was tested, and the “activity change, negative = inhibition” value was -1.77%. With CCOc1ccc(/C=C(\C#N)c2nc3ccccc3c(=O)[nH]2)cc1OC the “activity change, negative = inhibition” value was -3.18%. In the case of Cc1ccc(CNS(=O)(=O)c2ccc(-c3cc(C(F)(F)F)on3)s2)cc1, the “activity change, negative = inhibition” value is reported as -0.38%. With CCCNc1ncnc2c1c(-c1ccccc1)cn2-c1ccc(OCC)cc1 the “activity change, negative = inhibition” value was 7.73%. O=C(CN1CCCC1)N1CCN(c2ccccc2)CC1 was tested, and the “activity change, negative = inhibition” value was 1.31%. For COc1ccc(-c2nc3sc(CCNS(=O)(=O)c4ccc(F)c(C)c4)c(C)n3n2)cc1, the “activity change, negative = inhibition” value was 1.12%. For CCCNC(=O)CCC(=O)N1Cc2ccccc2Oc2ncccc21, the “activity change, negative = inhibition” value was 26.6%. In the case of Cc1ccc(C)c(NC(=O)C2CCCN(S(=O)(=O)c3cn(C)cn3)C2)c1 (stereo not given), the “activity change, negative = inhibition” value is reported as 1.52%. With Nc1ccc(Nc2cc(O)c3ncccc3c2)cc1 the “activity change, negative = inhibition” value was -4.05%. With Cc1oc2ncn(CC(C)C)c(=O)c2c1C(=O)N1CCN(c2ccccc2F)CC1 the “activity change, negative = inhibition” value was 13.4%. For COc1ccc(-c2cccc(NS(=O)(=O)c3cc(C)c(OC)c(C)c3C)c2)nn1, the “activity change, negative = inhibition” value was 11.2%. For COC(=O)c1cc(NC(=O)c2cnc(SC)nc2-c2ccccc2)cc(C(=O)OC)c1, the “activity change, negative = inhibition” value was 7.39%. CCCCN(CC)CCCNC(=O)Cn1ncc2c([nH]c3ccc(C)cc32)c1=O was tested, and the “activity change, negative = inhibition” value was 2.61%. For COc1ccc(-c2cc(C(F)(F)F)nc(SCC(=O)N(C)Cc3ccccc3)n2)cc1OC, the “activity change, negative = inhibition” value was -4.17%. For Cc1ccc(CNC(=O)CCc2c(C)nn(-c3ccc(N4CCCC4)nn3)c2C)cc1, the “activity change, negative = inhibition” value was 9.01%. For CCC(CC)c1nn2cc(-c3ccccc3)nc2s1, the “activity change, negative = inhibition” value was 6.01%. CCc1ccccc1NC(=O)Cn1c(=O)n(CC2CCC(C(=O)NCCc3ccccc3)CC2)c(=O)c2ccccc21 (stereo not given) was tested, and the “activity change, negative = inhibition” value was -3.1%. In the case of Cc1c(NC(=O)Nc2ccc(F)c(Cl)c2)c(=O)n(-c2ccccc2)n1C, the “activity change, negative = inhibition” value is reported as 10.1%. With COc1cc(-c2cc3n(C)c(C)c(CCC(=O)Nc4ccc(F)cc4)c(=O)n3n2)cc(OC)c1OC the “activity change, negative = inhibition” value was -3.72%. O=C(Cn1cc(SCc2ccccc2)c2ccccc21)N1CCCCC1 was tested, and the “activity change, negative = inhibition” value was -4.92%. In the case of COc1cc(NC(=O)Cn2c(=O)n(Cc3ccco3)c(=O)c3oc4ccccc4c32)cc(OC)c1, the “activity change, negative = inhibition” value is reported as -0.207%. In the case of Cc1c(C(=O)N2CCCC2)oc2c1-c1nn(CC(=O)NCc3ccc(OC(C)C)cc3)cc1CC2, the “activity change, negative = inhibition” value is reported as -0.874%. For O=C(Cn1c(=O)n(-c2ccc(F)cc2)c(=O)c2sccc21)Nc1cccc(C(F)(F)F)c1, the “activity change, negative = inhibition” value was 0.688%. For Cc1oc2c(c1C(=O)Nc1ccc(F)c(F)c1)C1=NCCN1C=N2, the “activity change, negative = inhibition” value was 29.2%. COc1ccc(OC)c(NC(=O)Cn2c(=O)n(Cc3ccccc3)c(=O)c3ccccc32)c1 was tested, and the “activity change, negative = inhibition” value was 5.51%. With CCn1c(C(=O)Nc2cc(Cl)ccc2C)cc2sc(Cl)cc21 the “activity change, negative = inhibition” value was 16.5%. With CSc1ccc(C2C(C(=O)Nc3ccccc3)=C(C)Nc3nc4ccccc4n32)cc1 (stereo not given) the “activity change, negative = inhibition” value was -0.989%. With CCOC(=O)c1ccc(N2C(=O)c3n[nH]c(C)c3C2c2ccc(O)c(OC)c2)cc1 (stereo not given) the “activity change, negative = inhibition” value was 0.532%. In the case of COc1ccc(Cl)cc1-n1c(CCC(=O)O)ccc1-c1ccc(C)cc1, the “activity change, negative = inhibition” value is reported as 3.97%. With Cc1ccc(Cl)cc1NC(=O)CSc1nc2ccccc2nc1Cc1ccccc1 the “activity change, negative = inhibition” value was 21.3%. In the case of Cc1ccc(OCCSc2nc(-c3cccs3)nc3cc(=O)[nH]n23)cc1Cl, the “activity change, negative = inhibition” value is reported as 1.08%. O=C(CSc1nnc(-c2ccccc2F)o1)Nc1cccc(C(F)(F)F)c1 was tested, and the “activity change, negative = inhibition” value was -2.35%. For COc1ccc(CCNc2ncnc3onc(-c4ccc(Cl)cc4)c23)c(OC)c1, the “activity change, negative = inhibition” value was 9.52%. With CN1C(=O)/C(=N/OC(=O)c2ccccc2Br)c2ccccc21 the Potency was 35.5 µM (active). COc1ccc(C2CC(=O)N(Cc3ccccc3C)c3c2c(C)nn3-c2nc(C)cc(C)n2)c(OC)c1 (stereo not given) was tested, and the “activity change, negative = inhibition” value was 14.8%. In the case of O=C(CSc1nccn1-c1ccc(F)cc1)Nc1cccc2ccccc12, the “activity change, negative = inhibition” value is reported as 0.247%. In the case of CCCn1c(=N)c(C(=O)NCc2ccccc2)cc2c(=O)n3cccc(C)c3nc21, the “activity change, negative = inhibition” value is reported as 6.68%. For CCOC(=O)c1scc(-c2ccc(C)cc2)c1S(=O)(=O)Nc1cc(C)ccc1C, the “activity change, negative = inhibition” value was 19.9%. For O=C(Nc1ccc(Br)cc1)c1ccc(Br)c(S(=O)(=O)NCc2ccccc2)c1, the “activity change, negative = inhibition” value was -1.49%. For COc1ccc(-c2nc(C)c(CCNC(=O)c3ccc(C(F)(F)F)cc3)s2)cc1OC, the “activity change, negative = inhibition” value was 5.88%. With CCOc1cccc(NC(=O)CSc2ncc(-c3ccc(Cl)cc3)[nH]2)c1 the “activity change, negative = inhibition” value was 14.7%. In the case of Cc1ccc(Cl)cc1N1CCN(C(=O)c2cccn3c(=O)c4cc(Cl)ccc4nc23)CC1, the “activity change, negative = inhibition” value is reported as 7.06%. For CC1CCCN(c2cc3c(cc2F)c(=O)c(S(=O)(=O)c2cccc(Cl)c2)cn3Cc2ccccc2)C1 (stereo not given), the “activity change, negative = inhibition” value was 0.274%. In the case of COc1ccc2c(c1)c(=O)c(C(=O)c1ccccc1)cn2CC(=O)Nc1ccc2c(c1)OCCO2, the “activity change, negative = inhibition” value is reported as -6.8%.
